# Values without a mark were called inactive. The call rests on the fitted dose curve; in most records, active means well fitted curve in the direction sought with a large enough effect; inconclusive means small, poorly fitted or top-dose-only effect, or another doubt; inactive means no such curve, though single readings can be large or run the other way.
# Target: Hexokinase-4 (Homo sapiens) + Glucokinase regulatory protein (Homo sapiens) (UniProt P35557+Q14397)
# Assay: qHTS assay for inhibitors of recombinant human GCK-GKRP interaction: Diaphorase-coupled assay (AID 743205)
# Conditions: G6PDH/diaphorase resorufin fluorescence; series mostly up to 57.5 µM; activity change, positive = activation: at the top concentration
# Description: Glucokinase (GCK) is a glucose sensor in hepatocytes and pancreatic beta-cells. Hepatic GCK is regulated by glucokinase regulatory protein (GKRP), which is predominantly localized to the liver. GKRP binds to GCK inhibiting its activity in the fasting state while in the presence of glucose the GKRP is displaced. There is an additional layer of regulation by fructose 1-phosphate and fructose 6-phosphate, which inhibit and enhance the GCK-GKRP interaction, respectively. GCK plays a role in glucose homeostasis and there is an interest in the development of strategies to activate GCK to lower blood glucose levels in type 2 diabetes. To date the majority of effort has focused on direct activation of GCK and the assays developed herein look to activate GCK by inhibiting its binding to GKRP. A compound that inhibits the interaction of GCK with GKRP could be important for the treatment of diabetes and can also be used as a tool compound to further elucidate GCK-GKRP biology. To that end, we have developed a sensitive HTS biochemical assay where in GCK activity is coupled to G6PDH and Diaphorase to interrogate the GCK-GKRP interaction. This assay was screened against a small compound library to look for modulators of activity.
# 2 uL of substrate (columns 1-48) are dispensed into Greiner, black solid-bottom 1536-well assay plates. Compounds (23 nL) are then transferred via Kalypsys pin tool equipped with 1536-pin array (10 nL slotted pins, V&P Scientific, San Diego, CA). The library compounds are in columns 5-48 and columns 1-4 serve as controls with DMSO in columns 1 and 3 and 26 mM 1:1.5 fold serial of gluckokinase activator (GKA-EMD) in column 2 and 26 mM of the glucokinase activator (GKA-EMD) in column 4. Following addition of compound and a 20 minute incubation, 1 uL of enzyme mix (GST-GCK, FLAG-GKRP and diaphorase) is added to columns 1, 2, 4-48 and 1 uL of no enzyme mix (FLAG-GKRP and diaphorase) is added to column 3 and the fluorescent product resorufin generated from resazurin was monitored on a Viewlux (PerkinElmer, Shelton, CT, USA) with excitation at 525 nm and emission at 590 nm in kinetic mode where the plate was read every minute for 30 minutes. The final concentration of reagents in the reaction are 25 mM Hepes pH 7.6, 25 mM KCl, 2 mM MgCl2, 1.4 mM 2-mercaptoethanol, 0.025% BSA, 0.01% Tween-20, 0.15 mM NADP+, 5 mM glucose, 0.4 mM ATP, 4 U/ml G6PDH, 0.1 mM resazurin, 10 nM GST-GCK, 10 nM FLAG-GKRP, diaphorase (0.1 mg/mL). Data are normalized to DMSO-treated control columns with (maximum signal) and without (minimum signal) enzyme.
# Chain of Hexokinase-4 (Homo sapiens) + Glucokinase regulatory protein (Homo sapiens) (P35557 whole entry, looked up): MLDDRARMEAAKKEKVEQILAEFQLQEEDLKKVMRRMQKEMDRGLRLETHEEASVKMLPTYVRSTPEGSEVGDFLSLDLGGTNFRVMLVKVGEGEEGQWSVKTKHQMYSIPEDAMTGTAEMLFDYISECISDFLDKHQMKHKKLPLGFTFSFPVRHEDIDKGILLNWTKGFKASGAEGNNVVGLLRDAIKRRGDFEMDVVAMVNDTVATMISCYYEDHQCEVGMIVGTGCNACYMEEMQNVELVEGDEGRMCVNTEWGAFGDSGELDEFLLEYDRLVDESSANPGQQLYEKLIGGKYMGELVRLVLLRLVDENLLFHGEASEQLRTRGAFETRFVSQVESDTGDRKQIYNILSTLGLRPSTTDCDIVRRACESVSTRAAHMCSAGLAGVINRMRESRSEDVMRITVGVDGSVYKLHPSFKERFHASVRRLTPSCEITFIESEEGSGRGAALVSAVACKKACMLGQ
# Chain of Hexokinase-4 (Homo sapiens) + Glucokinase regulatory protein (Homo sapiens) (Q14397 whole entry, looked up): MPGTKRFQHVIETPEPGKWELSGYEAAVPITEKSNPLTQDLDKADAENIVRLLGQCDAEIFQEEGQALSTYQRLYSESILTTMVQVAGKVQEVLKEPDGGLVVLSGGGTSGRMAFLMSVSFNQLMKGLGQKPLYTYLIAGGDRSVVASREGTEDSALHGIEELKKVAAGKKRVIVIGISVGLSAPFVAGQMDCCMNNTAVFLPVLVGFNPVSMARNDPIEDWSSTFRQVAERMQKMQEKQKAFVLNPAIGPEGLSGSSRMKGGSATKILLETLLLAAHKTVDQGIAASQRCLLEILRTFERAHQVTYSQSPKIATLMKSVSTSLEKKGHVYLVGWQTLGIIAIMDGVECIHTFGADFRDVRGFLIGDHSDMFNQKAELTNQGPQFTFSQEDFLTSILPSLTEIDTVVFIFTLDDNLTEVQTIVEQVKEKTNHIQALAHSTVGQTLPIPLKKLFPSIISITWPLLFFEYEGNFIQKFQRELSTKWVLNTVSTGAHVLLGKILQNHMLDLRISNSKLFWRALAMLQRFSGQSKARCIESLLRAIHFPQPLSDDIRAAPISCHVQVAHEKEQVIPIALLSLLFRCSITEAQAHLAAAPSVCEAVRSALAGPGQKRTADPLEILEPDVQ
row,Compound,"activity change, positive = activation [%]"
1,COc1ccc(CCn2nnnc2C2(c3ccc(C)cc3)CC2)cc1,-0.998
2,C=C1C(=O)O[C@@H]2[C@H]3O[C@]3(C)CCC=C(C)CC[C@@H]12,-2.6
3,CC(=O)NNC(=O)N1Cc2ccccc2Oc2ccc(Cl)cc21,-2.35
4,O=C(O)Cc1ccc(O)c(O)c1,-5.12
5,O=c1oc(Cl)c(Cl)c2ccccc12,-0.315
6,NC[C@@H]1O[C@H](c2ccccc2)Cc2c1ccc(O)c2O,-19.2
7,[N-]=[N+]=Nc1ccc(C(=O)CSC[C@H](NC(=O)CC[C@H](N)C(=O)O)C(=O)NCC(=O)O)cc1,-1.18
8,N[C@@H](CCCC(=O)O)C(=O)O,-4.86
9,CCCCCCCCCCCCCCCCCCOC[C@H](COP(=O)([O-])OCC[N+](C)(C)C)OC,3.71
10,Cc1cccc(C(=O)NCN2CCN(c3ccccc3C#N)CC2)c1,1.46
11,O=C(O)c1cc2cc(F)ccc2[nH]1,-3.29
12,N[C@@H](Cc1ccc(F)cc1)C(=O)O,-2.7
13,CN(C)S(=O)(=O)c1ccc2c(c1)/C(=C/c1cc3c([nH]1)CCCC3)C(=O)N2,1.14
14,CCc1ccc2c(-c3cccc(Cl)c3)nc(=O)n(CC)c2n1,2.43
15,c1ccc2c(c1)CC(N1CCN(c3cccc4c3OCCO4)CC1)C2,-2.18
16,CC(C)C[C@H](NC(=O)[C@H](O)[C@H](N)Cc1ccccc1)C(=O)O,-2.15
17,COCc1nc2c([nH]1)c(=O)n(C)c(=O)n2CC(C)C,-3.75
18,COC(=O)[C@H](NC(=O)c1cc(-c2ccccc2)nc2ccccc12)c1ccccc1,-3.76
19,O=C(O)c1ccccc1Nc1ccccc1,7.67
20,CC(=O)NCCc1c[nH]c2ccc(O)cc12,-28.6

row,Compound,"activity change, positive = activation [%]"
1,CCCCCC(O)CCCC(=O)O (stereo not given),-4.66
2,C/C(=C\c1ccc(C(=O)O)cc1)c1ccc2c(c1)C(C)(C)CCC2(C)C,-0.928
3,CCn1c(=O)[nH]c2cc(Cl)c(Cl)cc21,-3.9
4,C=CCN1CCc2c(cc(O)c(O)c2Br)[C@@H](c2ccccc2)C1,-13.4
5,CC(C)NC[C@H](O)COc1cccc2ccccc12,-8.65
6,NC(N)=N[C@@H](CCC(=O)O)C(=O)O,-5.96
7,NC1(C(=O)O)CC1,-2.62
8,C[C@](Cc1ccc(O)c(O)c1)(NN)C(=O)O,-8.46
9,CCCCC[C@H](CC(=O)NO)C(=O)N[C@H](C(=O)N1CCC[C@H]1CO)C(C)C,3.5
10,CCCCCCC(=O)OC1CC(C)(C)NC(C)(C)C1,-4.32
11,CCCC(=O)NCCc1c2n(c3ccc(OC)cc13)CCCc1ccccc1-2,-11
12,NCC(O)C1CCCCCCC1 (stereo not given),-0.534
13,Cc1ccc([N+](=O)[O-])cc1S(=O)(=O)N(C)C,-5.15
14,CC1C(=O)N(C)C(=O)c2nc[nH]c21 (stereo not given),-2.66
15,O=c1ccc2c(OCCCCc3ccccc3)c3ccoc3cc2o1,-2.95
16,c1ccc2nc(C3=NCCN3)ccc2c1,0.616
17,CCCn1c(=O)c2[nH]c(C3CCCC3)nc2n(CCC)c1=O,-3.03
18,CC(N)=O,-1.93
19,CCCCCCCCCCC/C=C\C(C)(C)/C=C\CCCC(=O)O,-3.4
20,CCC1(O)CC2CN(CCc3c([nH]c4ccccc34)[C@@](C(=O)OC)(c3cc4c(cc3OC)N(C=O)C3[C@]45CCN4CC=C[C@@](CC)([C@@H](OC(C)=O)[C@]3(O)C(=O)OC)[C@H]45)C2)C1 (stereo not given in full),-4.14

# From PubChem BioAssay (NCATS)
